# What was measured:
# Assay in all cases: SPOT peptide array binding signal intensity (averaged, normalized) (arbitrary units (background-subtracted, floor 0; scale differs between SH3 domains)); higher = stronger binding of the SH3 domain to the peptide
# [1] = molecular target: AgAbp1
# Description: (§1)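 GST-tagged SH3 domains from S. cerevisiae (Sc), A. gossypii (Ag), C. albicans (Ca) and S. pombe (Sp) were incubated at 10 ug/ml overnight at 4 C on cellulose SPOT membranes carrying 292 synthetic 15-mer peptides mined from the S. cerevisiae proteome (cysteines replaced by serines). Binding was detected with anti-GST antibody, HRP secondary and chemiluminescence, quantified with Genespotter, and reported as normalized spot intensities averaged over biological replicates.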
# [2] = molecular target: AgBbc1
# Description: as §1
# [3] = molecular target: AgBem1-D1
# Description: as §1
# [4] = molecular target: AgBzz1-D1
# Description: as §1
# [5] = molecular target: AgBzz1-D2
# Description: as §1
# [6] = molecular target: AgCyk3
# Description: as §1
# [7] = molecular target: AgFus1
# Description: as §1
# [8] = molecular target: AgHof1
# Description: as §1
# [9] = molecular target: AgHse1
# Description: as §1
# [10] = molecular target: AgLsb1
# Description: as §1
# [11] = molecular target: AgLsb4
# Description: as §1
# [12] = molecular target: AgMyo5
# Description: as §1
# [13] = molecular target: AgNbp2
# Description: as §1
# [14] = molecular target: AgRvs167
# Description: as §1
# [15] = molecular target: AgSho1
# Description: as §1
# [16] = molecular target: AgSla1-D1-D2
# Description: as §1
# [17] = molecular target: AgSla1-D3
# Description: as §1
# [18] = molecular target: CaAbp1-D1
# Description: as §1
# [19] = molecular target: CaAbp1-D2
# Description: as §1
# [20] = molecular target: CaBbc1
# Description: as §1
# [21] = molecular target: CaBem1-D1
# Description: as §1
# [22] = molecular target: CaBzz1-D1
# Description: as §1
# [23] = molecular target: CaBzz1-D2
# Description: as §1
# [24] = molecular target: CaCyk3
# Description: as §1
# [25] = molecular target: CaFus1
# Description: as §1
# [26] = molecular target: CaHof1
# Description: as §1
# [27] = molecular target: CaHse1
# Description: as §1
# [28] = molecular target: CaLsb1
# Description: as §1
# [29] = molecular target: CaLsb4
# Description: as §1
# [30] = molecular target: CaMyo5
# Description: as §1
# [31] = molecular target: CaNbp2
# Description: as §1
# [32] = molecular target: CaRvs167
# Description: as §1
# [33] = molecular target: CaRvs167-3
# Description: as §1
# [34] = molecular target: CaSho1
# Description: as §1
# [35] = molecular target: CaSla1-D1-D2
# Description: as §1
# [36] = molecular target: CaSla1-D3
# Description: as §1
# [37] = molecular target: ScAbp1
# Description: as §1
# [38] = molecular target: ScBbc1
# Description: as §1
# [39] = molecular target: ScBem1-D1
# Description: as §1
# [40] = molecular target: ScBzz1-D1
# Description: as §1
# [41] = molecular target: ScBzz1-D2
# Description: as §1
# [42] = molecular target: ScCyk3
# Description: as §1
# [43] = molecular target: ScFus1
# Description: as §1
# [44] = molecular target: ScHof1
# Description: as §1
# [45] = molecular target: ScHse1
# Description: as §1
# [46] = molecular target: ScLsb1
# Description: as §1
# [47] = molecular target: ScLsb2
# Description: as §1
# [48] = molecular target: ScLsb3
# Description: as §1
# [49] = molecular target: ScLsb4
# Description: as §1
# [50] = molecular target: ScMyo3
# Description: as §1
# [51] = molecular target: ScMyo5
# Description: as §1
# [52] = molecular target: ScNbp2
# Description: as §1
# [53] = molecular target: ScPex13
# Description: as §1
# [54] = molecular target: ScRvs167
# Description: as §1
# [55] = molecular target: ScSho1
# Description: as §1
# [56] = molecular target: ScSla1-D1-D2
# Description: as §1
# [57] = molecular target: ScSla1-D3
# Description: as §1
# [58] = molecular target: SpAbp1-D1
# Description: as §1
# [59] = molecular target: SpBbc1
# Description: as §1
# [60] = molecular target: SpBzz1-D1
# Description: as §1
# [61] = molecular target: SpBzz1-D2
# Description: as §1
# [62] = molecular target: SpCyk3
# Description: as §1
# [63] = molecular target: SpHof1
# Description: as §1
# [64] = molecular target: SpHof1-2
# Description: as §1
# [65] = molecular target: SpHof1-3
# Description: as §1
# [66] = molecular target: SpHse1
# Description: as §1
# [67] = molecular target: SpLsb1
# Description: as §1
# [68] = molecular target: SpLsb4
# Description: as §1
# [69] = molecular target: SpMyo1
# Description: as §1
# [70] = molecular target: SpNbp2
# Description: as §1
# [71] = molecular target: SpPex13
# Description: as §1
# [72] = molecular target: SpRvs167
# Description: as §1
# [73] = molecular target: SpSla1-D1-D2
# Description: as §1
# [74] = molecular target: SpSla1-D3
# Description: as §1
binder,measurement,setting,value
GLRRARYKFPGQQKI,SPOT peptide array binding signal intensity,[1],36.5
same,SPOT peptide array binding signal intensity,[2],30
same,SPOT peptide array binding signal intensity,[3],75
same,SPOT peptide array binding signal intensity,[4],22.5
same,SPOT peptide array binding signal intensity,[5],26
same,SPOT peptide array binding signal intensity,[6],3
same,SPOT peptide array binding signal intensity,[7],230
same,SPOT peptide array binding signal intensity,[8],24.5
same,SPOT peptide array binding signal intensity,[9],283
same,SPOT peptide array binding signal intensity,[10],17.2
same,SPOT peptide array binding signal intensity,[11],32.5
same,SPOT peptide array binding signal intensity,[12],2
same,SPOT peptide array binding signal intensity,[13],55
same,SPOT peptide array binding signal intensity,[14],5.67
same,SPOT peptide array binding signal intensity,[15],22
same,SPOT peptide array binding signal intensity,[16],228
same,SPOT peptide array binding signal intensity,[17],3
same,SPOT peptide array binding signal intensity,[18],388
same,SPOT peptide array binding signal intensity,[19],257
same,SPOT peptide array binding signal intensity,[20],91.5
same,SPOT peptide array binding signal intensity,[21],11
same,SPOT peptide array binding signal intensity,[22],74.5
same,SPOT peptide array binding signal intensity,[23],69
same,SPOT peptide array binding signal intensity,[24],20.5
same,SPOT peptide array binding signal intensity,[25],254
same,SPOT peptide array binding signal intensity,[26],1
same,SPOT peptide array binding signal intensity,[27],11.5
same,SPOT peptide array binding signal intensity,[28],0.5
same,SPOT peptide array binding signal intensity,[29],13
same,SPOT peptide array binding signal intensity,[30],2.5
same,SPOT peptide array binding signal intensity,[31],140
same,SPOT peptide array binding signal intensity,[32],15.2
same,SPOT peptide array binding signal intensity,[33],105
same,SPOT peptide array binding signal intensity,[34],254
same,SPOT peptide array binding signal intensity,[35],75
same,SPOT peptide array binding signal intensity,[36],3
same,SPOT peptide array binding signal intensity,[37],36
same,SPOT peptide array binding signal intensity,[38],19
same,SPOT peptide array binding signal intensity,[39],24
same,SPOT peptide array binding signal intensity,[40],19
same,SPOT peptide array binding signal intensity,[41],22
same,SPOT peptide array binding signal intensity,[42],107
same,SPOT peptide array binding signal intensity,[43],244
same,SPOT peptide array binding signal intensity,[44],1.5
same,SPOT peptide array binding signal intensity,[45],854
same,SPOT peptide array binding signal intensity,[46],8.25
same,SPOT peptide array binding signal intensity,[47],5
same,SPOT peptide array binding signal intensity,[48],63
same,SPOT peptide array binding signal intensity,[49],13
same,SPOT peptide array binding signal intensity,[50],2
same,SPOT peptide array binding signal intensity,[51],4.5
same,SPOT peptide array binding signal intensity,[52],167
same,SPOT peptide array binding signal intensity,[53],8.5
same,SPOT peptide array binding signal intensity,[54],31
same,SPOT peptide array binding signal intensity,[55],296
same,SPOT peptide array binding signal intensity,[56],294
same,SPOT peptide array binding signal intensity,[57],5
same,SPOT peptide array binding signal intensity,[58],196
same,SPOT peptide array binding signal intensity,[59],2
same,SPOT peptide array binding signal intensity,[60],145
same,SPOT peptide array binding signal intensity,[61],0.5
same,SPOT peptide array binding signal intensity,[62],6
same,SPOT peptide array binding signal intensity,[63],180
same,SPOT peptide array binding signal intensity,[64],5
same,SPOT peptide array binding signal intensity,[65],199
same,SPOT peptide array binding signal intensity,[66],268
same,SPOT peptide array binding signal intensity,[67],26
same,SPOT peptide array binding signal intensity,[68],56
same,SPOT peptide array binding signal intensity,[69],1
same,SPOT peptide array binding signal intensity,[70],120
same,SPOT peptide array binding signal intensity,[71],16
same,SPOT peptide array binding signal intensity,[72],12.5
same,SPOT peptide array binding signal intensity,[73],1
same,SPOT peptide array binding signal intensity,[74],13
KLSRGRYGLPLSSRP,SPOT peptide array binding signal intensity,[1],34
same,SPOT peptide array binding signal intensity,[2],30
same,SPOT peptide array binding signal intensity,[3],37
same,SPOT peptide array binding signal intensity,[4],59
same,SPOT peptide array binding signal intensity,[5],55.5
same,SPOT peptide array binding signal intensity,[6],7.5
same,SPOT peptide array binding signal intensity,[7],65
same,SPOT peptide array binding signal intensity,[8],20.5
same,SPOT peptide array binding signal intensity,[9],187
same,SPOT peptide array binding signal intensity,[10],63
same,SPOT peptide array binding signal intensity,[11],29
same,SPOT peptide array binding signal intensity,[12],≤ 0
same,SPOT peptide array binding signal intensity,[13],39
same,SPOT peptide array binding signal intensity,[14],4.33
same,SPOT peptide array binding signal intensity,[15],6
same,SPOT peptide array binding signal intensity,[16],41
same,SPOT peptide array binding signal intensity,[17],3.75
same,SPOT peptide array binding signal intensity,[18],380
same,SPOT peptide array binding signal intensity,[19],273
same,SPOT peptide array binding signal intensity,[20],101
same,SPOT peptide array binding signal intensity,[21],19
same,SPOT peptide array binding signal intensity,[22],146
same,SPOT peptide array binding signal intensity,[23],100
same,SPOT peptide array binding signal intensity,[24],6.5
same,SPOT peptide array binding signal intensity,[25],86
same,SPOT peptide array binding signal intensity,[26],0.5
same,SPOT peptide array binding signal intensity,[27],2
same,SPOT peptide array binding signal intensity,[28],1.5
same,SPOT peptide array binding signal intensity,[29],37
same,SPOT peptide array binding signal intensity,[30],2

# Source: the supplement of paper PMC4466140
